Screening data as filed in PubChem BioAssay.
Only some compounds are listed: those with a hit (about 3.6% of all), similar ones and a draw of the others.
B2AR arrestin ag = ADRB2 beta-arrestin recruitment. P07550. HTLA Tango cells, beta-arrestin recruitment, luciferase luminescence, 18 h. Potency, µM (top dose mostly 46.1 µM), hits mostly activators. 44,000 tested, under 10 active;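 further: potency means the concentration at half of the fitted maximal effect; 0% = DMSO and full agonism = EC100 isoproterenol or metaproterenol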
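Tango cells expressing recombinant beta2-AR and beta-arrestin were treated with compounds (up to 46 microM titration) in DMEM with 1% FBS for 18 hr at 37 degrees C. Beta-arrestin recruitment drove tTA-dependent luciferase, read by luminescence; curves were fitted and classed.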
NTMT1 inhibitor = inhibitors of human N-terminal methyltransferase NTMT1; Q9BV86; NTMT1 MTase-Glo SAH luminescence, purified enzyme; Potency, µM (top dose mostly 114 µM), for the others: at the top dose activity change, negative = inhibition, most hits filed as inhibitors; hit rate 2.5% among 59,000;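 further: potency means the concentration at half of the fitted maximal effect; plate controls were DMSO vehicle for no effect and no enzyme for full effect; nearly all actives have a fitted effect of over 65% in size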
Target sequence (Q9BV86 whole entry, looked up): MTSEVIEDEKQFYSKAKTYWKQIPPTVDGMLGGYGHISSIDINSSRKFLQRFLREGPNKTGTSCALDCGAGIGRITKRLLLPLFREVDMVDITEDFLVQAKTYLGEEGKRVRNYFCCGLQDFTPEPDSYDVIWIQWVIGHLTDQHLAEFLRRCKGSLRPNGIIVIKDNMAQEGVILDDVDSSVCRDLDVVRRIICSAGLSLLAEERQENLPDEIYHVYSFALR
GALK inhibitor = GALK (human) enzyme inhibition; P51570; recombinant GALK, Kinase-Glo ATP luminescence, 1 h; Potency, µM (series often up to 57.5 µM), inactives show at the highest dose activity, negative = inhibition, hits mostly inhibitors; 44,000 tested, under 10 active; AID 1347072;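 further: plate controls were full GALK reaction for no effect and reaction lacking GALK for full effect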
Target sequence (P51570 whole entry, looked up): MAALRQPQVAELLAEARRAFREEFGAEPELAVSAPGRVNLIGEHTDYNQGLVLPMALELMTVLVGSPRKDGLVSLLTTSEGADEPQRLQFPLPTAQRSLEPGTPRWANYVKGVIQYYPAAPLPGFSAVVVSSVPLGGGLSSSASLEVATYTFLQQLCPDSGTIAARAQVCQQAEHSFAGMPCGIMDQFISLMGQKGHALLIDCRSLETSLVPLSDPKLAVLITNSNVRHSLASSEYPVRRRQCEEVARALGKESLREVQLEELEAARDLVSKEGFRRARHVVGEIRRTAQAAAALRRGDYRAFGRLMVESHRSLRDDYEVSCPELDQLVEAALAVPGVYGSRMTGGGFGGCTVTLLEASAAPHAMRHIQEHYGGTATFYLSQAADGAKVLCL
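5 nM GALK with 35 µM ATP and 100 µM galactose in HEPES pH 8.0, MgCl2, NaCl, DTT, BSA; 1 h RT reaction, remaining ATP detected by Kinase-Glo Plus luminescence after 10 min; qHTS concentration series.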
TSG101-PTAP inh = TSG101-PTAP interaction inhibition, HIV-1 budding; Fluorescence polarization, FITC-PTAP peptide/Tsg101, 20 min; 44,000 tested, under 10 active; AID 1347069; Potency, µM (series often up to 115 µM), most hits filed as inhibitors; further: potency means the concentration at half of the fitted maximal effect; 0% is about no effect
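The Tsg101 binding domain, at 10 uM final, is mixed with compound and a FITC peptide bearing the PTAP motif (50 nM final). After 20 min at r.t., polarization is measured; actives defined by CRC class, efficacy cut-off 60% inhibition.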
DRV1 agonist = agonists of human resolvin D1 receptor DRV1 (GPR32); CHO-K1 GPR32 beta-arrestin PathHunter luminescence, 90 min; zero percent set by DMSO-only wells; activation, % at 76.9 µM; hit rate 2.5% among 48,000; AID 1346428;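 active means activation of at least 60% and not above a set upper limit, about 1 call in 100 departs from these limits; inconclusive means activation of 40% to 60%, or above that upper limit; inactive means activation under 40%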; further: 0% is about no effect
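PathHunter enzyme-fragment complementation, CHO-K1 GPR32 stable line; 2,500 cells/well, overnight attach; cpd 90 min 37 °C 5% CO2; detection reagent 1 h RT; chemiluminescence. DMSO = EC0.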
GALC G270D up = enhancers of human galactocerebrosidase G270D mutant activity in cells; P54803; 145M-Twi-hGALC-G270D cells (Twitcher mouse brain line with human GALC G270D), HMU-beta-Gal fluorescence, 48 h; Potency, µM (series often up to 57.5 µM), most hits filed as activators; hit rate 0.1% among 45,000; AID 1159614; further: potency means the concentration at half of the fitted maximal effect; 0% is about no effect; nearly all actives have a fitted effect of over 65% in size
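Brain-derived Twitcher mouse 145M-Twi cells stably expressing human GALC-G270D or wild-type GALC, treated live, then residual GALC activity read by fluorescence of HMU-b-Gal substrate (0.1 mM final) in citrate-phosphate buffer pH 5.2 with sodium taurocholate. Signal increase indicates enhancement.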
An asterisk follows results filed as active; i = inactive; ? = inconclusive; . = no result given; ! = a repeat was not active; [ ] = another dose, or the depositor's remark. Unless noted, the call rests on the fitted dose curve; in most records, active means well fitted curve in the direction sought with a large enough effect; inconclusive means small, poorly fitted or top-dose-only effect, or another doubt; inactive means no such curve, though single readings can be large; an effect the other way counts as inactive or inconclusive.

SMILES	B2AR arrestin ag	NTMT1 inhibitor	GALK inhibitor	TSG101-PTAP inh	DRV1 agonist	GALC G270D up
Cc1ccc(NC(=O)Cn2nc(C(F)(F)F)c3c2CCCC3)cc1	i	-3%	2%	i	77*	i
Cc1oc2ncnc(N3CCCCC3)c2c1C(=O)Nc1cccc(Cl)c1C	i	89µM*	2%	i	-30	i
CC(C)c1ccc(Nc2cc(C(=O)NCCc3ccccc3)c3ccccc3n2)cc1	i	-18%	0%	i	85*	i
COc1cccc(C(=O)Nc2cccc(-c3nc4ncccn4c3C)c2)c1	i	-6%	1%	i	61*	?
COc1ccc(Nc2ncnc3c2nc2n3CCCC2)cc1Cl	i	?	-9%	i	8	i
O=C(c1ccc(-c2cnc3c(O)cccc3c2)cc1)N1CCNCC1	.	-12%	.	.	.	.
N#C/C(=C\c1ccc(O)c(O)c1)C(=O)NCCCNC(=O)/C(C#N)=C/c1ccc(O)c(O)c1	.	1.3µM*	.	.	-32	.
CC(C)(C)c1cnc(CSc2cnc(NC(=O)C3CCNCC3)s2)o1	.	50µM*!	.	.	.	.
O=C(NC1CCN(Cc2ccccc2)CC1)c1ccc(Cn2c(=O)c3ccccc3n(Cc3ccc(Cl)cc3)c2=O)cc1	i	0%	-1%	i	5	i
COC(=O)CCCn1c(-c2ccc(C)cc2)c(C)n2c3c(=O)n(C)c(=O)n(C)c3nc12	i	-14%	-4%	i	20	i
COc1cccc(-c2nnc(SCC(=O)N(C)C3CCCCC3)o2)c1	i	-1%	6%	i	72*	i
CCCCCN=C(N)N/N=C/c1c[nH]c2ccc(OC)cc12	.	?	.	.	73*	i
CC1CCC(n2c3cnccc3c3cnc(Nc4ccc5c(n4)CCN(C(=O)CO)C5)nc32)CC1 (stereo not drawn)	.	0%[29.8 µM]	.	.	.	.
COC(=O)N[C@@H](C)CNc1nccc(-c2cn(C(C)C)nc2-c2cc(Cl)cc(NS(C)(=O)=O)c2F)n1	.	9%	.	.	.	.
O=c1sn(-c2cccc3ccccc23)c(=O)n1Cc1ccccc1	.	13µM*	.	.	.	.
O=C(NCCc1ccc(Cl)cc1)c1ccc(CS(=O)(=O)Cc2ccccc2F)o1	i	4%	1%	i	111*	i
COc1cc(-c2nc3cccc(C)n3c2Nc2ccc3c(c2)OCCO3)ccc1O	i	0%	0%	i	61*	i
CCc1cnn2c(NCc3ccc[n+]([O-])c3)cc(N3CCCC[C@H]3CCO)nc12	.	-15%	.	.	.	.
Cc1cn([C@H]2C[C@H](N[S+](=O)([O-])Cc3cccc(Cl)c3)[C@@H](CO)O2)c(=O)[nH]c1=O	.	5%	.	.	.	.
Cc1cc(N[S+](=O)([O-])c2ccc(NC(=O)Cc3cccc(Cl)c3Cl)cc2)no1	.	3%	.	.	.	.
CC1OC(OC2C(C)OC(OC3C(OC(=O)C45CCC(C)(C)CC4C4=CCC6C7(C)CCC(OC8OC(C(=O)O)C(O)C(O)C8OC8OC(CO)C(O)C(OC9OC(C)C(O)C(O)C9O)C8O)C(C)(CO)C7CCC6(C)C4(C)CC5)OC(CO)C(O)C3O)C(O)C2O)C(O)C(O)C1O (stereo not drawn)	.	4%[6.45 µM]	.	.	.	.
O=C(OCC#CCSc1nnc(-c2ccc3ccccc3c2)o1)c1ccc(F)cc1	.	5%	.	.	.	.
Cc1cccc(NS(=O)(=O)c2ccc3[nH]c4c(c3c2)CCCCCC4)c1	i	-1%	?	i	6	i
COc1ccc(NC(=O)c2c(C)oc3ccc(O)c(CN4CCC(C)CC4)c23)cc1Cl	i	.	-8%	i	83*	.
Cn1c(=O)c2c(nc(NCc3ccccc3)n2Cc2ccccc2)n(C)c1=O	i	-5%	0%	i	17	i
SMILES	B2AR arrestin ag	NTMT1 inhibitor	GALK inhibitor	TSG101-PTAP inh	DRV1 agonist	GALC G270D up
O=C(Nc1ccc(-c2cn3cccnc3n2)cc1)c1cc(Br)ccc1Cl	i	0%	-2%	i	83*	i
CC(CNc1nc2ccccc2c2nc(-c3ccccc3)nn12)c1ccccc1 (stereo not drawn)	i	12%	-1%	i	-5	25µM*
COc1ccc(-c2nc3c(c(SCC(=O)Nc4cccc(O)c4)n2)Cc2c(CO)cnc(C)c2O3)cc1	i	45µM*	-1%	i	-5	i
CC(C)(C)OC(=O)N1CCN(c2ccc(NCc3ccc(-c4ccc(C#N)cc4)nc3)cc2)CC1	.	-11%	.	.	.	.
COc1ccc(-c2cn3c(n2)sc2cc(C(=O)Nc4cc(OC)cc(OC)c4)ccc23)cc1	i	-8%	0%	i	-5	i
CCN(CC)c1cc(C)c2cc(NC(=O)c3cccc(OC)c3OC)ccc2n1	i	-15%	7%	i	95*	i
C#C[C@]1(O)CC[C@H]2[C@@H]3CCc4cc(O)ccc4[C@H]3CC[C@@]21C	.	11µM*!	.	.	34	i
CCC(C)NC(=O)c1ccc2c(c1)sc1nc(-c3ccc(OC)cc3)cn12 (stereo not drawn)	i	8%	0%	i	81*	i
CC1CCN(c2nc3ccc(C(=O)NCCc4ccc(S(N)(=O)=O)cc4)cc3s2)CC1	i	89µM*	-10%	i	-8	i
Oc1ccc(-c2ccccc2F)c2cccnc12	.	5%	.	.	.	.
CCOC(=O)c1c(NC(=O)c2ccccc2C)sc2c1CCCC2	i	89µM*	10%	i	-7	i
CCCOc1ccc(/C=C/C(=O)Nc2sc(C)c(C)c2C(=O)OCC)cc1OC	i	79µM*	0%	i	-11	i
OCc1ccc(O[C@@H]2O[C@H](CO)[C@@H](O)[C@H](O)[C@H]2O)cc1	.	12%[57.5 µM]	.	.	.	.
CC(=O)Nc1ccc(S(=O)(=O)NCC2CCC(C(=O)NCc3ccccc3Cl)CC2)cc1 (stereo not drawn)	i	17%	3%	i	-4	i
O=C(NC1CCN(Cc2ccccc2)CC1)c1ccc(Cn2c(=O)c3ccccc3n(Cc3ccccc3)c2=O)cc1	i	79µM*	0%	i	10	i
Cn1cc(C2=C(c3c4n(c5ccccc35)CCC(CN)C4)C(=O)NC2=O)c2ccccc21 (stereo not drawn)	.	40µM*!	.	.	.	.
CCC(C(C)O)n1ncn(-c2ccc(N3CCN(c4ccc(OCC5COC(Cn6cncn6)(c6ccc(F)cc6F)C5)cc4)CC3)cc2)c1=O (stereo not drawn)	.	0%[57.5 µM]	.	.	.	.
